Among all 4,500 compounds or so, about 200 (4.4%) were called active. Shown is part of a subset that was picked to be rich in actives. Values without a mark were called inactive.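 The calls were made as follows: active = cell survival measured by absorbance rises more than 2.5-fold over infected cells without compound; inactive = the rest.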

The text below walks through data of PubChem BioAssay AID1259312 (Keith Lab, Institute of Cancer Science, University of …, 2017).

This assay is described as follows: survival after telomere uncapping, modulators, primary screen, cell-based (AID 1259312).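 Also: virus expresses mutant telomerase RNA that uncaps telomeres and kills cells; compound added 2 days after infection so exposure lasts 3 days.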 The note with it: HCT116 + Ad-hTR-mut, MTT, 5 d; at 10 µM, hits give high values.
Turning to `Cc1nc2ccccc2nc1C=O`, the fold change is -2.07. In the case of `c1ccc2c(Cc3ccncc3)c3ccccc3nc2c1`, the fold change is -1.25.

For `O=c1n(Cc2ccon2)c2ccccc2n1Cc1ccon1`, the fold change was -2.68. Regarding `N#CC1=C(N)n2c(s/c(=C\c3ccc(Cl)cc3)c2=O)=C(C#N)C1c1ccc(Cl)cc1` (stereo unspecified), the fold change was -1.6. The figure for `O=C(COc1ccc(Cl)cc1Cl)NCC1CCCO1` (stereo unspecified) is -1.41. With `Cc1[nH]c2ccccc2c1C(=O)C(=O)NC(C)(C)C`, the fold change was -1.22. Regarding `CS(=O)(=O)Nc1ccc(Br)cn1`, the fold change was -1.27. The figure for `CN(C)c1ccc(/C=C2\C(=O)ON=C2c2cccc(I)c2)cc1` is -1.18; for `CC12C=CC(=O)C=C1CCC1C3CC(O)C(O)(C(=O)CO)C3(C)CC(O)C12F` (stereo unspecified) it is 1.13. For `O=c1[nH]nc(CSCc2ccc3nsnc3c2)[nH]1`, the fold change result was “active”. Consider `c1ccc(-c2nc(-c3cccnc3)[nH]c2-c2ccccc2)cc1`, for which the fold change is 1.14. As to `COc1ccc(-c2nnc(N)o2)cc1`, the fold change was 1.14.

`Nc1ccc(N2CCOCC2)c(Cl)c1`: the fold change is 4.13 (active).

Regarding `O=C(NC1CCCCCCC1)c1ccc(COc2c(F)c(F)cc(F)c2F)o1`, the fold change was -1.24. On to `CC1=C(C2=C(C)C(C(C)C)C3=C(C(=O)C(O)C3O)C2O)C(O)C2=C(C(O)C(O)C2=O)C1C(C)C` (stereo unspecified), for which the fold change is -1.99. `COC(=O)C1=C(C)OC(N)=C(C#N)C1c1cccs1` (stereo unspecified): the fold change was -1.65.

With `CN1C(=O)C2(C(C#N)=C(N)Oc3c2c(=O)n(C)c(=O)n3C)c2ccccc21` (stereo unspecified), the fold change is -1.14. Turning to `COc1ccc(C(=CCl)c2ccc(OC)c(Br)c2)cc1Br`, the fold change was -2.67. For `CCOC(=O)/C(C#N)=C(\C#N)C(=O)OCC`, the fold change was 1.04. On to `S=c1[nH]nc(Cn2cnc3ccccc32)n1-c1ccccc1`, for which the fold change was 1.13. On to `Oc1ccc(Br)cc1/C=N/c1ccccn1`, for which the fold change result was “inactive”. As to `O=c1[nH]c(/C=C/c2ccc(Br)cc2)c([N+](=O)[O-])c(=O)[nH]1`, the fold change was 3.45 (active). In the case of `CN(C)c1ccc(/C=N/c2nccs2)cc1` it was -1.55.

On to `COc1cc(C(c2ccccc2)(c2ccccc2)c2ccccc2)cc2c1NC(C)(C)C=C2C`, for which the fold change is 2.23. Consider `COC1OC(COC(c2ccccc2)(c2ccccc2)c2ccccc2)C(O)C(O)C1O` (stereo unspecified), for which the fold change is 2.72 (active). With `CC(Sc1nnc(Cc2ccccc2)n1C1CCCCC1)c1nc(N)nc(N2CCCc3ccccc32)n1` (stereo unspecified), the fold change is -1.7.

Regarding `O=c1ccn([C@H]2CCC(CO)O2)c(=O)[nH]1` (stereo partly specified), the fold change was -1.46. In the case of `O=S(=O)(Nc1ccc(Br)cc1)c1ccc(Cl)cc1` it was 1.91. `c1ccc2cc3[nH]c(CN4CCOCC4)nc3cc2c1`: the fold change is 1.25. The figure for `CC(C)(C)c1cc(Cl)cc(Cc2cc(C(C)(C)C)c(O)c(C(C)(C)C)c2)c1O` is -1.42. The entry for `Oc1ccc(Br)cc1C=Nc1ccc(I)cc1` is “active”; for `O=[N+]([O-])c1ccc(O)c(N=Cc2cc(Br)cc([N+](=O)[O-])c2O)c1` it is “inactive”.

Take `NC[C@@H]1O[C@H](O[C@H]2[C@@H](O)[C@H](O[C@@H]3[C@@H](O)[C@H](N)C[C@H](N)[C@H]3O[C@H]3O[C@H](CN)[C@@H](O)[C@H](O)[C@H]3N)O[C@@H]2CO)[C@H](N)[C@@H](O)[C@@H]1O`: the fold change was -1.27. With `O=[N+]([O-])c1ccc(SCCO)c2ncccc12`, the fold change is 1.52. As for `O=C1Nc2ccccc2C1=Nc1ccc(SC(F)F)cc1`, the fold change entry was “active”. In the case of `O=C1Nc2ccccc2/C1=N\N1C(=O)C2C=CC=CC2C1=O` (stereo unspecified) it was “inactive”; in that of `O=[N+]([O-])c1ccc(O)c(C=Nc2ccc(I)cc2)c1`, “inactive”; in that of `O=[N+]([O-])c1ccc(N=Cc2cc(Br)cc(Br)c2O)c(O)c1`, “inactive”. In the case of `COC(=O)c1ccc(=O)oc1`, the fold change is -1.06. In the case of `Clc1ccc(Cl)c(N=Cc2cc3ccccc3nc2Cl)c1` it was 1.49. The figure for `NNC(=S)Nc1ccccc1` is 2.03; for `Nc1nc(C=C(Cl)Cl)cs1` it is 1.63. Take `O=[N+]([O-])c1ccc(NCCc2cccs2)nc1`: the fold change is 2.58 (active).

On to `CCc1ccc(C2C(C#N)=C(N)OC3=C2C(=O)CCC3)s1` (stereo unspecified), for which the fold change is 1.35. The figure for `NCCCN1CCc2ccccc21` is -1.28; for `CC1(C)CC(=O)C2=C(C1)OC(N)=C(C#N)C2c1cccs1` (stereo unspecified) it is 4.33 (active).

As for `O=[N+]([O-])c1cc(Br)cc(C=Nc2ccc(I)cc2)c1O`, the fold change result was “inactive”.

Regarding `COc1ccc(Br)cc1C1C(C#N)=C(N)SC(N)=C1C#N`, the fold change was -1.84. `CC1CC[C@H](C(C)C)C(O)C1` (stereo partly specified): the fold change was -1.42. Turning to `O=C(NCCOC1=NS(=O)(=O)c2ccccc21)C(=O)Nc1ccccc1`, the fold change is 1.05. With `CCCN(CCC)C(=O)C(=O)N(CCC)CCC`, the fold change was -1.09. For `OC[C@@H]1OC(O)[C@@H](O)[C@H](O)[C@H]1O[C@H]1O[C@H](CO)[C@@H](O)[C@H](O)[C@H]1O` (stereo partly specified), the fold change was 3.84 (active). `c1cnc(SCc2ccc3nsnc3c2)nc1`: the fold change was 1.11. Regarding `Brc1ccccc1-c1nnc(C(c2ccccc2)c2ccccc2)o1`, the fold change was -1.33. In the case of `CCc1nnc(NS(=O)(=O)c2ccc(N)cc2)s1` it was 3.88 (active).

`O=C1N=C(N2CCCC2)S/C1=C\c1ccc(Cl)cc1`: the fold change is -1.52. For the compound `N#CC1=C(N)C(C#N)(C#N)C(c2ccc(Cl)cc2Cl)C2CCCC=C12` (stereo unspecified), the fold change is -4.43.

With `COCCCN1C(=O)/C(=C/c2cccs2)SC1=S`, the fold change was -1.09. With `Oc1ccc2ccccc2c1Sc1c(O)ccc2ccccc12`, the fold change is -2.97.

In the case of `COc1cc2c(cc1OC)C(C(=O)O)CC(=O)N2` (stereo unspecified), the fold change is -1.06. On to `CCSc1ccc(Sc2ccc(SCC)s2)s1`, for which the fold change was -1.05. On to `Cc1cccc(-c2cc(=O)c3cc(Br)ccc3o2)c1`, for which the fold change was 1.11.

`O=c1c2ccccc2c2nc3c(c(-c4ccccc4)c12)c(=O)c1ccccc13`: the fold change is -1.07.

Turning to `O=C(O)C1CCS(=O)(=O)C1` (stereo unspecified), the fold change is 2.36. Take `Cn1c(-c2ccc(Cl)cc2Cl)n[nH]c1=S`: the fold change was 2.57 (active).

Take `CC12CCC(=O)C=C1CCC1C2CCC2(C)C1CC[C@@]21OCOC12COCO2` (stereo partly specified): the fold change was 3.17 (active). In the case of `Nc1nnc(SCc2cccc(CSc3nnc(N)s3)n2)s1`, the fold change is 1.27. In the case of `CC(=O)[C@H]1CC[C@H]2[C@@H]3CCC4=CC(=O)CC[C@]4(C)[C@H]3CC[C@]12C`, the fold change is 1.4.

On to `CCCCc1ccc(-c2csc(N)c2C#N)cc1`, for which the fold change is -1.78.

Consider `CC(=O)OCC1OC(n2ccc(=O)[nH]c2=O)C(OC(C)=O)C1OC(C)=O` (stereo unspecified), for which the fold change is -1.3. On to `O=C1NC(=S)N/C1=C\c1cc(Br)cc(Br)c1O`, for which the fold change is -1.6. `O=C(O)CN1C(=O)C(=O)c2cc(Br)ccc21`: the fold change was -1.45. The figure for `O=c1[nH]c2ccc(N=Cc3ccc4c(c3)OCO4)cc2[nH]1` is 2.71 (active); for `CN(C)c1nc(N)nc(CN(C)S(=O)(=O)c2ccccc2)n1` it is -1.09; for `N#Cc1cnn2cc(-c3[nH]ncc3[N+](=O)[O-])cnc12` it is 3.75 (active).

For `Oc1ccc2c(c1)c1c3n2CCNC3CCC1` (stereo unspecified), the fold change is -1.09. Take `COc1ccc(-c2cc(=O)c3ccc(O)cc3o2)cc1`: the fold change was -1.7. Take `[O-][n+]1onc(N=Nc2no[n+]([O-])c2-c2ccccc2)c1-c1ccccc1`: the fold change was 2.99 (active). In the case of `CCc1sc(C(C2C(=O)CC(C)(C)CC2=O)C2C(=O)CC(C)(C)CC2=O)cc1Br` it was -6.02.

With `O=[N+]([O-])c1c(Sc2nnnn2C2CCCCC2)ncnc1Sc1nnnn1C1CCCCC1`, the fold change is 1.21.

As for `O=c1c(C=NCc2cccs2)c(C(F)(F)F)[nH]n1-c1nc2ccccc2s1`, the fold change result was “inactive”. Take `CC(=O)Nc1sc2c(c1C(N)=O)CCCCC2`: the fold change is 1.05. Turning to `OC[C@H]1O[C@@H](O[C@@H]2[C@@H](CO)O[C@](O)(CO)[C@H]2O)[C@H](O)[C@@H](O)[C@H]1O`, the fold change is 1.55. With `CCCc1ccn(CCSCC)c1-c1cccs1`, the fold change is -2.47. Consider `COC(=O)C1=C(C)NC(=S)NC1c1cccs1` (stereo unspecified), for which the fold change is 1.16.

As to `O=C(O)/C=C/C(=O)NC1CCCCC1`, the fold change was 3.98 (active). Consider `CS(=O)(=O)N1CCc2ccccc21`, for which the fold change is 1.49. `Cc1ccc2c(c1)c1c3n2CCN(c2nc(-c4ccc(Cl)cc4)cs2)C3CCC1` (stereo unspecified): the fold change was 1.42. Turning to `O=c1[nH]nc(CSCc2ccc(Cl)cc2)[nH]1`, the fold change entry is “inactive”. In the case of `N#CC1=C(N)OC2=C(C(=O)CCC2)C1c1cc(F)ccc1F` (stereo unspecified), the fold change was 2.83 (active). With `C=CCOC1OC(COC(C)=O)C(OC(C)=O)C(OC(C)=O)C1OC(C)=O` (stereo unspecified), the fold change was 3.1 (active). As for `Cc1ccc(-c2nn(CN3CCC(c4ccccc4)C3)c(=S)n2-c2ccccc2)cc1` (stereo unspecified), the fold change is -1.2. In the case of `O=S(=O)(Nc1ccc(Cl)cc1)c1ccc(NS(=O)(=O)c2ccc3c(c2)OCCO3)cc1` it was -1.18; in that of `O=C(O)C(C(=O)O)C1C=CCC1` (stereo unspecified), 1.13. For `Clc1cccc(N2CCN(Cn3nnc4ccccc43)CC2)c1`, the fold change is 3.04 (active). For `C=CCN(CC=C)C(=O)Cc1cccs1`, the fold change was -1.46.

In the case of `O=C(CC1NC(=O)N(C2CCCCC2)C1=O)NCC12CC3CC(CC(C3)C1)C2` (stereo unspecified), the fold change was -1.28. Regarding `Cc1ccc(C)n1-c1ccc(NC2CCCC2)c([N+](=O)[O-])c1`, the fold change was -1.34.

Take `CC1=C/C(=C(\c2cc(C)c(O)cc2C)c2ccccc2S(=O)(=O)O)C(C)=CC1=O`: the fold change entry was “inactive”. The figure for `O=C(Nc1sc2c(c1C(=O)Nc1ccc(Br)cc1)CCC2)c1cccs1` is 1.12; for `O=C(C[n+]1ccccc1)c1ccc(Br)cc1` it is -1.26.
